CYP2C9 act = human CYP2C9 activators, primary screen, biochemical, luminescence | Cytochrome P450 2C9 (Homo sapiens), P11712 | recombinant CYP2C9, luciferin-H conversion; stronger effect = higher value; factor 1 = untreated enzyme, 0 = blocked | activation factor at 5 µM | AID 1024, 2008 | 96,000 compounds, 1.4% hits;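 active = activation factor of 2 or more for CYP2C9 at a 5 µM dose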;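 note: 0 = sulfaphenazole-blocked wells and 1 = vehicle-only wells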
Target sequence (P11712 whole entry, looked up): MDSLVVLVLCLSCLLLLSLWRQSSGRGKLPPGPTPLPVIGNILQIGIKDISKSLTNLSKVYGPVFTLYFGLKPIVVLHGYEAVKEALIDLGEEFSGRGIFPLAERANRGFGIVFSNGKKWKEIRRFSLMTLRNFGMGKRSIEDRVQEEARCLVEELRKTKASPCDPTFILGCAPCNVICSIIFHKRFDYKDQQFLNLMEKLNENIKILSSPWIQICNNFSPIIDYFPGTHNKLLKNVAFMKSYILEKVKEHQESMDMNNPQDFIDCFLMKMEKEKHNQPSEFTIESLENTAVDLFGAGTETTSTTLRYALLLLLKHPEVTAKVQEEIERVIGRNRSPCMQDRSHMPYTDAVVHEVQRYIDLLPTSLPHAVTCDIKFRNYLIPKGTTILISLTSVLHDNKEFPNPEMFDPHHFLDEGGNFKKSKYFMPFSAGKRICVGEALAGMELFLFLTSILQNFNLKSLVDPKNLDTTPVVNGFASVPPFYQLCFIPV
CYP2C9 inhib = blockers of cytochrome P450 2C9 activity – biochemical, luminescence, ADME assay, primary screen; P11712; CYP2C9 Supersomes, luciferin-H conversion; inhibition, % at 5 µM; 96,000 compounds, 20% hits; AID 777, 2007;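 active = blocking of liver enzyme CYP2C9 beyond about 50% at 5 µM, limit read from the data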
CYP2C19 activ = human CYP2C19 activators, primary screen, biochemical, luminescence. 96,000 tested, under 10 active. activation factor at 5 µM. AID 1025, 2008. recombinant CYP2C19, luciferin-H EGE luminescence; stronger effect = higher value; 0 = fully inhibited enzyme, 1 = untreated enzyme. Cytochrome P450 2C19 (Homo sapiens), P33261;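 active = activation factor of at least 2 at 5 µM in the primary screen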;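 note: 0 = wells with 2.5 mM tranylcypromine and 1 = vehicle-only wells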
CYP2C19 inhib = blockers of cytochrome P450 2C19 activity – biochemical, luminescence, ADME assay, primary screen; P33261; CYP2C19 Supersomes, luciferin-H EGE luminescence, 30 min; inhibition, % at 5 µM; 96,000 compounds, 21% hits; AID 778, 2007;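 active = CYP2C19 inhibition above a set limit at 5 µM in the primary screen, cut at about 50% in these data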;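 note: plate controls were negative control wells for no effect and 2.5 mM tranylcypromine positive control for full effect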
Measles CPE = compounds protecting cells from measles virus cytopathic effect, primary screen, measles RdRp inhibitor project, single point, MLSMR library, absorbance; Measles virus-infected cells, CPE protection; protection (pct of control), % at 4 µM; 140,000 compounds, 1.5% hits; AID 841, 2007; in the data active = protection mostly above about 24%, no sharp cut-off; inactive = mostly below about 26%
Active calls of the source: *. The list is not random: actives were taken first. Their share in the collection is about 22%.

Screening COc1ccc2c(c1)C1CC(C)(NC(=O)C1S(=O)(=O)c1ccc(F)cc1)O2 (stereo not drawn) returned Measles CPE 69*.
`Cc1cc2ncn(CCOc3ccccc3C#N)c2cc1C` gave CYP2C9 act 0.5, CYP2C9 inhib 51*, CYP2C19 activ 0.2, CYP2C19 inhib 77* and Measles CPE 13.
Screening CC1CCCN(Cc2nc3c(c(=O)n(C)c(=O)n3C)n2CCCc2ccccc2)C1 (stereo not drawn) returned CYP2C9 act 0.4, CYP2C9 inhib 62*, CYP2C19 activ 0.9, CYP2C19 inhib 11 and Measles CPE 7.
Screening CCN1CCN(C(=O)c2cnn3c(C(F)F)cc(-c4ccc(C)cc4)nc23)CC1 returned CYP2C9 act 0.9, CYP2C9 inhib 10, CYP2C19 activ 0.9, CYP2C19 inhib 8 and Measles CPE 5.
For Cc1nc2ccc(S(=O)(=O)NC(C(=O)Nc3nccs3)C(C)C)cc2s1 (stereo not drawn) the results were CYP2C9 act 0.9, CYP2C9 inhib 13, CYP2C19 activ 0.9, CYP2C19 inhib 11 and Measles CPE 2.
For Cc1c(C)c2ccc(OCc3ccc(C(=O)O)o3)c(C)c2oc1=O the results were CYP2C9 act 0.8, CYP2C9 inhib 21, CYP2C19 activ 1, CYP2C19 inhib 1 and Measles CPE 27.
For COc1ccc(OC)c(S(=O)(=O)N(C)CC(=O)Nc2ccc3c(c2)OCCO3)c1 the results were CYP2C9 act 0.2, CYP2C9 inhib 75*, CYP2C19 activ 0.7, CYP2C19 inhib 27 and Measles CPE 14.
O=C(Oc1ccccc1)N1CCN(c2ccc(F)cc2)CC1 was read as CYP2C9 act 1.1, CYP2C9 inhib -8, CYP2C19 activ 0.2, CYP2C19 inhib 85* and Measles CPE 12.
O=C1C2C3C=CC(CC3)C2C(=O)N1/N=C/c1ccccc1O (stereo not drawn) was read as CYP2C9 act 0.6, CYP2C9 inhib 40, CYP2C19 activ 0.9, CYP2C19 inhib 8 and Measles CPE 18.
COc1ccc(-n2c(SCC(N)=O)nc3sc4c(c3c2=O)CCN(C)C4)cc1 was read as CYP2C9 act 0.7, CYP2C9 inhib 33, CYP2C19 activ 0.3, CYP2C19 inhib 73* and Measles CPE 21.
CCOc1ccc(NC(=O)[C@@H](NC(=O)OCc2ccccc2)[C@@H](C)CC)cc1 was read as Measles CPE 12.
`O=C(CCc1nc2ccccc2n1-c1ccccc1)NCCO` gave Measles CPE 3.
Screening Cc1ccc(S(=O)(=O)Nc2cccc3c2CCCC3)cc1 returned Measles CPE 3.
COc1ccc(-n2c(Cc3cccn3C)nnc2SCC(=O)N2CCCc3ccccc32)cc1 was read as CYP2C9 act 1, CYP2C9 inhib 2, CYP2C19 activ 0.6, CYP2C19 inhib 36 and Measles CPE 7.
COC(=O)CSc1nc(N)c(C#N)c(-c2ccco2)c1C#N was read as CYP2C9 act 0.8, CYP2C9 inhib 15, CYP2C19 activ 1.1, CYP2C19 inhib -7 and Measles CPE 15.
Screening COc1ccc(C)cc1NC(=O)c1ccc(S(=O)(=O)N2CCOCC2)cc1 returned CYP2C9 act 3.6*, CYP2C9 inhib -264, CYP2C19 activ 1, CYP2C19 inhib 5 and Measles CPE 12.
COc1ccc(CNC(=O)CSc2nnnn2-c2ccccc2)cc1 was read as CYP2C9 act 0.3, CYP2C9 inhib 73*, CYP2C19 activ 0.1, CYP2C19 inhib 89* and Measles CPE 11.
CN(C)c1cccc2c(S(=O)(=O)Nc3ccccn3)cccc12 was read as CYP2C9 act 1.1, CYP2C9 inhib -13, CYP2C19 activ 0.1, CYP2C19 inhib 92* and Measles CPE 23.
For CCCc1[nH]nc2c1C(c1ccc(O)cc1OCC)C(C#N)=C(N)O2 (stereo not drawn) the results were CYP2C9 act 0.5, CYP2C9 inhib 53*, CYP2C19 activ 0.2, CYP2C19 inhib 76* and Measles CPE 2.
`COc1cc(C2c3c(-c4cc(C)cc(C)c4O)n[nH]c3C(=O)N2CCCO)cc(OC)c1OC` (stereo not drawn) gave CYP2C9 act 0.6, CYP2C9 inhib 44, CYP2C19 activ 1, CYP2C19 inhib 3 and Measles CPE 9.
`CC1(C)Cc2ccccc2-c2nnc(-c3ccc(O)cc3)n21` gave CYP2C9 act 0.9, CYP2C9 inhib 8, CYP2C19 activ 1, CYP2C19 inhib -4 and Measles CPE 8.
Screening COC(=O)c1ccc(CN(c2ccc(C)cc2)S(=O)(=O)c2ccc3c(c2)OCCO3)o1 returned CYP2C9 act 0.3, CYP2C9 inhib 74*, CYP2C19 activ 0.4, CYP2C19 inhib 59* and Measles CPE 4.
Cc1nc2c(C(=O)N3CCN(C)CC3)cnn2c(C)c1Cc1ccc(Cl)cc1 was read as CYP2C9 act 0.7, CYP2C9 inhib 26, CYP2C19 activ 0.2, CYP2C19 inhib 82* and Measles CPE 20.
For Cc1n[nH]c(C)c1CCOc1ccc(C(C)C)cc1 the results were CYP2C9 act 0.8, CYP2C9 inhib 21, CYP2C19 activ 0.9, CYP2C19 inhib 14 and Measles CPE 8.
`CC(C)C(NCc1c(Cl)cccc1Cl)C(=O)O` (stereo not drawn) gave CYP2C9 act 1.2, CYP2C9 inhib -18, CYP2C19 activ 1.2, CYP2C19 inhib -16 and Measles CPE 29.
Screening Cc1cc(C(=O)CSc2nnnn2-c2ccc(O)cc2)c(C)n1Cc1ccc2c(c1)OCO2 returned CYP2C9 act 0.7, CYP2C9 inhib 25, CYP2C19 activ 0, CYP2C19 inhib 99* and Measles CPE 4.
For Cc1nc(SCC(=O)NCc2ccc3c(c2)OCO3)c(C#N)c2c1CCCC2 the results were CYP2C9 act 0.1, CYP2C9 inhib 87*, CYP2C19 activ 0.2 and CYP2C19 inhib 84*.
Screening O=C(CCN1C(=O)c2ccccc2C1=O)N1CCC(c2ccccc2)C1 (stereo not drawn) returned CYP2C9 act 1.1, CYP2C9 inhib -12, CYP2C19 activ 0.3, CYP2C19 inhib 72* and Measles CPE 31.
`O=[N+]([O-])c1cc(-c2nnc(Nc3ccc(O)cc3)c3ccccc23)ccc1N1CCOCC1` gave Measles CPE 5.
Screening CSc1ncccc1C(=O)OCC(=O)c1cc2ccccc2o1 returned CYP2C9 act 1.4, CYP2C9 inhib -44, CYP2C19 activ 1.1, CYP2C19 inhib -13 and Measles CPE 1.
Screening COc1cc(CNCc2ccccn2)ccc1OCC(N)=O returned CYP2C9 act 1, CYP2C9 inhib -3, CYP2C19 activ 0.9, CYP2C19 inhib 8 and Measles CPE 17.
For CCCCOC(=O)C1Cc2ccccc2C(=O)O1 (stereo not drawn) the results were CYP2C9 act 0.8, CYP2C9 inhib 24, CYP2C19 activ 0.2, CYP2C19 inhib 85* and Measles CPE 2.
c1cncc(-c2csc(NCc3ccco3)n2)c1 was read as CYP2C9 act 0.3, CYP2C9 inhib 74*, CYP2C19 activ 0.1, CYP2C19 inhib 86* and Measles CPE 19.

High-throughput results (PubChem BioAssay)
